In PubChem BioAssay (NCATS):
Several values for one entry are separate records, joined by “and”; a condition that tells them apart may be missing. Identical values can stand only once. Results filed as inconclusive are left out. Activity calls are given as the source filed them. The call rests on the fitted dose curve; in most records, active means well fitted curve in the direction sought with a large enough effect; inconclusive means small, poorly fitted or top-dose-only effect, or another doubt; inactive means no such curve, though single readings can be large; an effect the other way counts as inactive or inconclusive.

Legend:
[1] = test system: KB-3-1; assay: Cytotoxic Profiling of Annotated Libraries Using Quantitative High-Throughput Screening (AID 1296008); conditions: Five cell lines viability, CellTiter-Glo ATP luminescence, 48-72 h; max response: hits give low values; further: nearly all actives have a fitted effect of over 60% in size
How it was run: (§1)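 Compounds were pin-transferred onto cells and incubated 48 or 72 hr at 37 degree Celsius, 95% humidity. CellTiter-Glo was added, plates sat 10 min at room temperature, then ATP-coupled luminescence was imaged as the viability read-out.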

[2] = test system: NIH3T3; assay: as above; conditions: Five cell lines viability, CellTiter-Glo ATP luminescence, 48-72 h; max response: hits give low values
How it was run: as §1

[3] = test system: MCC-13; assay: qHTS assay to identify novel small-molecules to repurpose for Merkel cell carcinoma treatment (AID 1296009); conditions: MCC and control cell lines, CellTiter-Glo viability, 72 h; series mostly up to 46 µM; further: nearly all actives have a fitted effect of over 60% in size
How it was run: (§2)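 Viability readout: ATP luminescence (CellTiter-Glo) after 72 hr drug exposure at 37 degree celsius. Dose-response format was 8 points for NPC and 11 points for MIPE; data normalized to in-plate controls.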

[4] = test system: MCC-26; assay: as above; conditions: MCC and control cell lines, CellTiter-Glo viability, 72 h; series mostly up to 46 µM
How it was run: as §2

[5] = test system: MKL-1; assay: as above; conditions: MCC and control cell lines, CellTiter-Glo viability, 72 h; series mostly up to 46 µM
How it was run: as §2

[6] = test system: MKL-2; assay: as above; conditions: MCC and control cell lines, CellTiter-Glo viability, 72 h; series mostly up to 46 µM
How it was run: as §2

[7] = test system: WaGa; assay: as above; conditions: MCC and control cell lines, CellTiter-Glo viability, 72 h; series mostly up to 46 µM
How it was run: as §2

[8] = test system: C33A; assay: Primary qHTS to identify gynecologic anti-cancer compounds using libraries of approved drugs and bioactive compounds (AID 1345084); conditions: Gynecologic cancer cell panel viability, ATPlite luminescence, 48 h; series mostly up to 57.5 µM; further: nearly all actives have a fitted effect of over 55% in size
How it was run: (§3)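 Cells, 1,000 per well, were allowed to settle for 16 h at 37 C before compound addition. Five concentrations were tested for 48 h, and viability was read by ATPlite luminescence after 15 min at room temperature.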

[9] = test system: CAOV3; assay: as above; conditions: Gynecologic cancer cell panel viability, ATPlite luminescence, 48 h; series mostly up to 57.5 µM
How it was run: as §3

[10] = test system: CASKI; assay: as above; conditions: Gynecologic cancer cell panel viability, ATPlite luminescence, 48 h; series mostly up to 57.5 µM
How it was run: as §3

[11] = test system: Es-2; assay: as above; conditions: Gynecologic cancer cell panel viability, ATPlite luminescence, 48 h; series mostly up to 57.5 µM
How it was run: as §3

[12] = test system: HeLa; assay: as above; conditions: Gynecologic cancer cell panel viability, ATPlite luminescence, 48 h; series mostly up to 57.5 µM
How it was run: as §3

[13] = test system: Hek293T; assay: as above; conditions: Gynecologic cancer cell panel viability, ATPlite luminescence, 48 h, control line for the selectivity index; series mostly up to 57.5 µM
How it was run: as §3

[14] = test system: JEG-3; assay: as above; conditions: Gynecologic cancer cell panel viability, ATPlite luminescence, 48 h; series mostly up to 57.5 µM
How it was run: as §3

[15] = test system: OV90; assay: as above; conditions: Gynecologic cancer cell panel viability, ATPlite luminescence, 48 h; series mostly up to 57.5 µM
How it was run: as §3

[16] = test system: PA-1; assay: as above; conditions: Gynecologic cancer cell panel viability, ATPlite luminescence, 48 h; series mostly up to 57.5 µM
How it was run: as §3

[17] = test system: UISO; assay: qHTS assay to identify novel small-molecules to repurpose for Merkel cell carcinoma treatment (AID 1296009); conditions: MCC and control cell lines, CellTiter-Glo viability, 72 h; series mostly up to 46 µM; further: nearly all actives have a fitted effect of over 60% in size
How it was run: as §2
On the % scale 0 is the no-effect control and ±100 the full control effect.

CCc1oc2ccccc2c1C(=O)c1cc(I)c(O)c(I)c1
inactive: max response [1] -18.7% | max response [2] -1.15% | Potency [3] | Potency [4] | Potency [5] | Potency [6] | Potency [7] | Potency [8] | Potency [9] | Potency [10] | Potency [11] | Potency [12] | Potency [13] | Potency [14] | Potency [15] | Potency [16]

Cc1ccccc1OCC(O)CO (stereo not given)
inactive: max response [1] 1.58% | max response [2] -27.4% | Potency [3] | Potency [4] | Potency [5] | Potency [6] | Potency [17] | Potency [7] | Potency [8] | Potency [9] | Potency [10] | Potency [11] | Potency [12] | Potency [13] | Potency [14] | Potency [15] | Potency [16]

OC[C@H]1O[C@@H](Oc2ccc(O)cc2)[C@H](O)[C@@H](O)[C@@H]1O
inactive: max response [1] 3.33% | max response [2] -45.3% | Potency [3] | Potency [4] | Potency [5] | Potency [6] | Potency [17] | Potency [8] | Potency [9] | Potency [10] | Potency [11] | Potency [12] | Potency [13] | Potency [14] | Potency [15] | Potency [16]

CN1CCN(C2=Nc3cc(F)ccc3Cc3ccccc32)CC1
inactive: max response [1] 0.909% | max response [2] -19.6% | Potency [3] | Potency [4] | Potency [5] | Potency [6] | Potency [17] | Potency [8] | Potency [9] | Potency [10] | Potency [11] | Potency [12] | Potency [13] | Potency [14] | Potency [16]

Cc1cc(-c2ccccc2)nnc1NCCN1CCOCC1
inactive: max response [1] -13.9% | max response [2] -3.42% | Potency [3] | Potency [4] | Potency [5] | Potency [6] | Potency [17] | Potency [7] | Potency [8] | Potency [9] | Potency [10] | Potency [12] | Potency [13] | Potency [14] | Potency [15] | Potency [16]

CC(=O)O[C@]1(C(C)=O)CC[C@H]2[C@@H]3C=C(C)C4=CC(=O)CC[C@]4(C)[C@H]3CC[C@@]21C
inactive: max response [1] 11.8% | max response [2] 0.169% | Potency [3] | Potency [4] | Potency [5] | Potency [6] | Potency [17] | Potency [7] | Potency [8] | Potency [10] | Potency [11] | Potency [12] | Potency [13] | Potency [14] | Potency [15] | Potency [16]

N[C@H](C(=O)O)[C@@H](O)c1ccc(O)c(O)c1
inactive: max response [1] -1.88% | max response [2] 0.856% | Potency [3] | Potency [4] | Potency [5] | Potency [6] | Potency [17] | Potency [7] | Potency [8] | Potency [9] | Potency [10] | Potency [11] | Potency [12] | Potency [13] | Potency [14] | Potency [15] | Potency [16]

C=C[C@H]1CN2CC[C@H]1C[C@H]2[C@H](O)c1ccnc2ccc(OC)cc12
inactive: max response [1] 4.92% and -14.4% and -25.6% | max response [2] -2.33% | Potency [3] | Potency [4] | Potency [5] | Potency [6] | Potency [17] | Potency [8] | Potency [9] | Potency [10] | Potency [11] | Potency [12] | Potency [13] | Potency [14] | Potency [16]

O=C(NCCc1c[nH]c2ccccc12)c1cccnc1
inactive: max response [1] -10.3% | max response [2] 0.897% | Potency [3] | Potency [4] | Potency [5] | Potency [6] | Potency [17] | Potency [7] | Potency [8] | Potency [9] | Potency [10] | Potency [12] | Potency [13] | Potency [14] | Potency [16]

CCOc1ccc(NC(C)=O)cc1
inactive: max response [1] 8.88% | max response [2] -7.54% | Potency [3] | Potency [4] | Potency [5] | Potency [6] | Potency [17] | Potency [7] | Potency [8] | Potency [9] | Potency [10] | Potency [11] | Potency [12] | Potency [13] | Potency [14] | Potency [16]

NCCNc1cccc2ccccc12
inactive: max response [1] -12.5% | max response [2] 0.794% | Potency [3] | Potency [17] | Potency [8] | Potency [9] | Potency [10] | Potency [11] | Potency [12] | Potency [13] | Potency [14] | Potency [15] | Potency [16]

Cl/C(=C\n1cncn1)c1ccc(Cl)cc1Cl
inactive: max response [1] 25.3% | max response [2] 0.11% | Potency [3] | Potency [5] | Potency [6] | Potency [17] | Potency [7] | Potency [8] | Potency [9] | Potency [10] | Potency [11] | Potency [13] | Potency [14] | Potency [15] | Potency [16]

O=C1OC(CN2CCOCC2)CN1/N=C/c1ccc([N+](=O)[O-])o1 (stereo not given)
inactive: max response [1] 2.54% | max response [2] -5.18% | Potency [3] | Potency [4] | Potency [17] | Potency [7] | Potency [8] | Potency [9] | Potency [10] | Potency [11] | Potency [12] | Potency [13] | Potency [14] | Potency [16]

Nc1ccc(C(=O)NCC(=O)O)cc1
inactive: max response [1] 28.3% | max response [2] -6.17% | Potency [4] | Potency [5] | Potency [6] | Potency [17] | Potency [7] | Potency [8] | Potency [10] | Potency [11] | Potency [12] | Potency [13] | Potency [14] | Potency [15] | Potency [16]

CN1CCN(C2=Nc3ccccc3Sc3ccc(Cl)cc32)CC1
inactive: max response [1] -8.12% | max response [2] -1.36% | Potency [3] | Potency [5] | Potency [6] | Potency [17] | Potency [8] | Potency [9] | Potency [10] | Potency [11] | Potency [12] | Potency [13] | Potency [14] | Potency [15]
